The list is not random: actives were taken first. Their share in the collection is about 7.4%.
Rab9 promoter act – activators of Rab9 promoter | Huh7 Rab9 promoter-luciferase reporter, luminescence, 24 h | Potency, µM (highest dose often 9.22 µM), usual class: activators | 2.8% of 320,000 active; further: nearly all actives have a fitted effect of over 60% in size
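Luminescence from Amplite-detected luciferase (10 minutes, ambient) reports Rab9 promoter activation. Before that, stable Rab9-luciferase Huh7 cells (1500/well, reduced-serum OP-MEM I plus 10% FBS) were exposed to compound for 24 hours at 37C.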
SMN2 splice up – enhancers of SMN2 splice variant expression; HEK293 SMN2-luciferase splicing reporter, luminescence, 30-36 h; Potency, µM (series often up to 46.1 µM), usual class: activators; 2.8% of 210,000 active; AID 1458; further: nearly all actives have a fitted effect of over 55% in size
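qHTS luciferase splicing reporter: luminescence rises when SMN2 exon 7 is included in transfected HEK293 cells. Compound exposure lasted 30-36 h at 37C, with 4.5 mM final sodium butyrate as control, followed by a ONE-Glo read.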
ELG1 genotox – induces genotoxicity in HEK293T cells with luciferase-tagged ELG1; HEK293T ELG1-luciferase reporter, luminescence, 16 h; Potency, µM (titrated, usually from 46 µM), most hits filed as activators; 1.3% of 330,000 active; AID 504466; further: nearly all actives have a fitted effect of over 60% in size
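Screening used a luciferase reporter fused to human ELG1 in HEK293T cells. Luminescence was read on a CCD plate imager after 16 hr exposure and 30 min ONE-Glo incubation.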
FLuc counter – firefly luciferase modulation, counter-screen for miR-21 project; P08659; purified FLuc, Km substrates, luminescence inhibition; Potency, µM (series often up to 57.5 µM), most hits filed as inhibitors; 6.9% of 360,000 active; further: nearly all actives have a fitted effect of over 55% in size
Target sequence (P08659 whole entry, looked up): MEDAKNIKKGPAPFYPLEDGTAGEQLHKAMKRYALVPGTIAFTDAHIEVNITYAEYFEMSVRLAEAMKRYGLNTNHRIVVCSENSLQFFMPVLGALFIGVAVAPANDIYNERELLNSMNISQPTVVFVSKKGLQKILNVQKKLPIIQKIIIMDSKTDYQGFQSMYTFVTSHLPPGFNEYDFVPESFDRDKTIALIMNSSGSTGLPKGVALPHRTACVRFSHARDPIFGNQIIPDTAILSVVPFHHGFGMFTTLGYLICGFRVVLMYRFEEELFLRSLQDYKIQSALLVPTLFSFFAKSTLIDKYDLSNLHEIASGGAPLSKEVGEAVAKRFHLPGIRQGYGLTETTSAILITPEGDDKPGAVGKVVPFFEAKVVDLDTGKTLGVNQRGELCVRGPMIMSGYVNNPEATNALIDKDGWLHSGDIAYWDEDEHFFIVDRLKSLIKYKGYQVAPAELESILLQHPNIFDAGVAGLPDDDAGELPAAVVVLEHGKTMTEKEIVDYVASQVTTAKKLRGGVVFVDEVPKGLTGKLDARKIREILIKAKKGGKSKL
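Purified P. pyralis luciferase (10nM final) with 10uM D-luciferin and 10uM ATP (Km levels) in 50mM Tris acetate pH 7.5, 10mM Mg acetate, 0.01% Tween-20, 0.05% BSA; qHTS 6-point titration, ~60 µM downward; luminescence read.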
NPC1 prom act – NPC1 promoter activation; Huh7 NPC1 promoter luciferase reporter, 24 h; Potency, µM (doses to about 9.22 µM), usual class: activators; 2.4% of 320,000 active; AID 485313; further: nearly all actives have a fitted effect of over 60% in size
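Quantitative HTS used a cell-based reporter: Huh7 cells stably bearing the NPC1 promoter upstream of luciferase were treated with compounds for 24 h, and promoter activation was read as luminescence.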
Hits are given with their value; - = inactive; ? = inconclusive; . = no result shown; [ ] = dose if it differs, or a comment. The call rests on the fitted dose curve; in most records, active means well fitted curve in the direction sought with a large enough effect; inconclusive means small, poorly fitted or top-dose-only effect, or another doubt; inactive means no such curve, though single readings can be large; an effect the other way counts as inactive or inconclusive.

SMILES | Rab9 promoter act | SMN2 splice up | ELG1 genotox | FLuc counter | NPC1 prom act
CC(=O)c1cnc2nc(SCc3ccc(C)cc3)nn2c1C | - | . | - | - | -
O=C(c1cc(S(=O)(=O)N2CCCC2)c[nH]1)N1CCN(c2cccc(Cl)c2)CC1 | . | . | . | - | .
CCOC(=O)N1CCN(C(=O)c2cc(COc3ccc(Cl)cc3OC)on2)CC1 | - | . | - | - | -
Cc1cccc(OCC(=O)Nc2ccc3c(C)cc(=O)oc3c2)c1 | - | - | - | - | -
Cc1nc2cc(-c3cccc(F)c3)nn2c(C)c1CCC(=O)NC1CCCCC1 | . | - | . | 12µM | .
O=C(CC(c1ccco1)S(=O)(=O)c1ccccc1)c1ccc(F)cc1 (configuration not stated) | - | - | - | 19µM | -
Cc1c(C(=O)NC(Cc2ccccc2)c2nc3ccccc3[nH]2)cccc1[N+](=O)[O-] (configuration not stated) | - | - | - | - | -
COc1cc(C2c3c(-c4cc(C)ccc4O)n[nH]c3C(=O)N2CCCO)ccc1OCCC(C)C (configuration not stated) | . | - | . | - | .
O=C(N/N=C/c1cccc(O)c1)c1ccc(COc2cccc3cccnc23)cc1 | - | - | - | 16.9µM | -
CNC(=O)c1ccccc1Nc1ccc(SC(F)F)cc1 | - | . | - | ? | -
O=C(N/N=C/c1ccc2c(c1)OCO2)c1ccc(COc2cccc3cccnc23)cc1 | ? | - | - | 5.36µM | -
CCOc1ccc2nc(N3CCC(C(=O)Nc4nnc(CC)s4)CC3)sc2c1 | 4µM | 2.2µM | 12µM | ? | 1.1µM
COc1ccc(/C=N/NC(=O)c2ccc3nc[nH]c3c2)c(OC)c1 | - | . | - | 17µM | -
COc1cccc(NC(=O)C(=O)N/N=C(\C)CC(=O)Nc2ccc(NC(C)=O)cc2)c1 | - | . | ? | 11µM | -
CN(C(=O)CCc1nc2ccccc2s1)c1ccccc1 | - | - | ? | - | -
CN(C)/C=N/c1sc2c(c1C#N)CCC2 | - | - | - | - | -
COc1ccc(OC)c(NC(=O)c2ccc(-c3nc(CSc4ccccc4)c(C)o3)cc2)c1 | . | . | . | - | .
C#CCCCC(=O)Nc1ccccc1 | . | - | . | . | .
CCc1ccccc1NC(=O)c1nnn(CC(=O)Nc2c(C)cc(C)cc2C)c1N | . | - | . | - | .
CC(C)(C)NC(=O)/C=C/c1cccs1 | - | - | - | - | -
C/C(=N\Nc1nc(C(=O)O)cs1)c1ccccc1 | - | - | - | 17µM | -
O=C(Cc1ccc(Cl)cc1)Nc1ccc(NC(=O)c2ccccc2)cc1 | - | -[1.84 µM] | - | - | -
COc1ccc2nc(NC(=O)c3ccoc3C)sc2c1 | 0.45µM | 2µM | ? | 1.2µM | 0.63µM
O=C(c1cccc(Cl)c1)N1CCC(c2nc3c(nnn3Cc3ccc(F)cc3F)c(=O)[nH]2)CC1 | . | - | . | - | .
O=C(Nc1cccc(Cl)c1)c1cc(-c2ccc3c(c2)OCCO3)on1 | . | . | . | 0.48µM | .
SMILES | Rab9 promoter act | SMN2 splice up | ELG1 genotox | FLuc counter | NPC1 prom act
Cc1cc(N2CCC(C)CC2)nc2ccc(NC(=O)Cc3c(F)cccc3Cl)cc12 | . | - | . | - | .
Cc1ccc(Nc2ncc3c(n2)CC(C)CC3=O)c(C)c1 (configuration not stated) | ? | . | 7.3µM | 7.6µM | -
O=C(Nc1cc(-c2ccc(F)c(F)c2)no1)c1ccccc1F | . | . | . | - | .
CC(O)COC(C)(C)C (configuration not stated) | . | - | . | . | .
Cc1oc(-c2ccccc2)nc1CNS(=O)(=O)c1ccc(Cl)cc1 | . | . | . | - | .
Cc1ccc(-c2nc(S(=O)(=O)c3ccc(C)cc3)c(SCC(=O)NC3CCCCC3)o2)cc1 | . | - | . | - | .
COc1cccc(Nc2cc(C)c3ccccc3n2)c1 | -[1.84 µM] | . | ? | 24µM | -
CCOc1ccc(N=Cc2ccc3ccccc3c2)cc1 | - | . | - | 0.76µM | -
CCCC(=O)Nc1ccc(-c2csc(NNC(C)=O)n2)cc1 | - | . | - | - | -
CCN(CC)c1ccc(/C=N/NC(=O)c2c(-c3ccccc3)noc2C)cc1 | - | . | - | - | -
O=C(O)c1cc(-c2ccc(O)cc2)nc2ccccc12 | - | - | - | ? | -
N#C/C(=C\c1ccc(OCc2ccc(C(=O)O)cc2)cc1)C(=O)N1CCOCC1 | 2.8µM | 1.6µM | ? | 17µM | ?
Cc1ccc(NC(=O)Nc2cnc3ccccc3c2)cc1 | 1.26µM | 12.6µM | ? | ? | 2.24µM
Cc1oc2cc3c(C(=O)N4CCCCC4)c(C)oc3cc2c1C(=O)N1CCCCC1 | ? | - | ? | 10.7µM | -
CCN(CC)S(=O)(=O)c1cc(NC(=O)CSc2nnc(-c3cccs3)o2)ccc1C | - | - | - | - | -
Nc1ncc(Br)cc1N=Cc1ccccc1 | 3.5µM | 13µM | ? | 3.4µM | -
CCn1c(SCC(=O)N/N=C/C=C/c2ccco2)nnc1-c1ccccc1 | - | - | - | ? | -
Nc1ccc2nc(-c3cccc(-c4nc5ccc(N)cc5[nH]4)n3)[nH]c2c1 | - | . | - | 9.5µM | -
O=C(O)CN1C(=O)/C(=C\c2cccc(OCc3ccccc3F)c2)SC1=S | - | . | - | 21µM | -
CCN(CC)S(=O)(=O)c1ccc2c(c1)N(CC(=O)Nc1ccc(F)cc1F)C(=O)C1CCCN21 (configuration not stated) | . | . | . | - | .
CCOc1ccc2nc(N3CCN(C(=O)CS(=O)(=O)c4ccc(F)cc4)CC3)sc2c1 | . | . | . | 3µM | .
CN(c1ccc(O)cc1)S(=O)(=O)c1ccc2ccccc2c1 | 4µM | . | ? | 19µM | ?
Cc1nn(C)c2c1c(C(F)(F)F)cc(=O)n2CC(=O)NC(C)(C)C | . | . | . | - | .
COc1ccc(C(=O)NNC(=S)Nc2ccccc2)cc1 | 0.56µM | 11µM | ? | 11µM | 2.5µM
O=C(Nc1ccc2c(c1)Cc1ccccc1-2)c1cccnc1 | 3.2µM | . | - | 6.7µM | ?
SMILES | Rab9 promoter act | SMN2 splice up | ELG1 genotox | FLuc counter | NPC1 prom act
C=CCc1ccc(OCCCOc2ccc(C)c(C)c2)c(OC)c1 | - | - | - | - | -
O=C1c2ccccc2NC(c2ccc(O)cc2)N1/N=C/c1ccc(O)cc1 (configuration not stated) | - | -[1.84 µM] | - | - | -
Cc1ccc(C(=O)NCCc2ccccc2)cc1 | 0.0398µM | . | ? | 0.536µM | ?
O=C(N/N=C/c1cccs1)c1n[nH]c2c1CCCC2 | 0.1µM | . | ? | 0.85µM | ?
CCc1ccc(Nc2nnc(SCC(=O)Nc3sccc3C(N)=O)s2)cc1 | - | ? | - | 2.1µM | -
COc1ccc(-c2coc3cc(O)cc(O)c3c2=O)cc1 | 2.8µM | 18µM | 23µM | 6µM | 2.2µM
O=C(NCCc1ccccc1)c1ccc(Cn2c(SCc3ccccc3)nc3cccnc32)cc1 | . | . | . | 6.01µM | .
Cc1cc(F)ccc1NC(=O)C1CCCN(C(=O)c2cnn(-c3ccccc3)c2-n2cccc2)C1 (configuration not stated) | . | - | . | - | .
COc1cc(/C=N/Nc2ccccn2)cc(OC)c1O | - | - | - | 12µM | -
CC(=O)NNc1ncnc2c1cnn2-c1ccc(C)cc1 | - | . | ? | ? | -
Fc1ccc(CSc2nnc(-c3ccco3)o2)cc1 | ? | . | - | ? | ?
CCOC(=O)C1CCN(C(c2ccc(SC)cc2)c2c(O)cc(C)n(Cc3ccco3)c2=O)CC1 (configuration not stated) | . | . | . | - | .
